From PubChem BioAssay (Tox21)
Several values for one entry are separate records, joined by “and”; a condition that tells them apart may be missing. Equal values may be shown once. Results filed as inconclusive are left out. A call without a number means that no potency is given here. Some compounds were tested as several samples or in several runs, with calls that do not always agree. Activity calls are given as the source filed them. Unless noted, the call rests on the fitted dose curve; in most records, active means well fitted curve in the direction sought with a large enough effect in the repeat runs; inconclusive means weak or mixed curves; inactive means no such curve, though single readings can be large; an effect the other way counts as inactive or inconclusive.

Legend:
[1] = qHTS assay to identify small molecule agonists of the RXR signaling pathway - cell viability counter screen (AID 1159529); further: nearly all actives have a fitted effect of over 50% in size; further: potency means the concentration at half of the fitted maximal effect
In short: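 HEK 293T RXRa-bla cells, 2% CS-FBS; 5 h settle; cpd 16 h 37 C, 5% CO2; CellTiter-Glo 30 min RT, luminescence. Tetraoctyl ammonium bromide as positive control.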

[2] = qHTS assay to identify small molecule antagonists of the retinoid acid receptor (RAR) signaling pathway - cell viability counter screen (AID 1159551); further: nearly all actives have a fitted effect of over 35% in size; further: potency means the concentration at half of the fitted maximal effect
In short: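 Measured by luminescent ATP detection, viability reflects C3RL4 cells treated 6 h at 37 C with test chemicals in the presence of 1 uM (final) retinol.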

[3] = qHTS assay to identify small molecule antagonists of the retinoic acid receptor (RAR) signaling pathway (AID 1159552; further: nearly all actives have a fitted effect of over 50% in size; further: potency means the concentration at half of the fitted maximal effect)
In short: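 Cells of the C3RL4 line were seeded, incubated overnight, then dosed with compounds in DMSO followed immediately by retinol (1 uM final). Six hours later luciferase detection reagent went in; signal was measured after 30 min at RT.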

[4] = qHTS assay to identify small molecule antagonists of the estrogen related receptor (ERR) signaling pathway from Tox21 library - cell viability counter screen (AID 1224834); further: nearly all actives have a fitted effect of over 30% in size; further: potency means the concentration at half of the fitted maximal effect
In short: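 Seeded ERR cells were rested 6 h at 37 C/5% CO2 before compounds, positive and negative controls or DMSO were added. Incubation continued for 17.5 h, and viability was then quantified by CellTiter-Fluor fluorescence.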

[5] = qHTS assay to identify small molecule agonists of the constitutive androstane receptor (CAR) signaling pathway - cell viability counter screen (AID 1224836); further: nearly all actives have a fitted effect of over 45% in size; further: potency means the concentration at half of the fitted maximal effect
In short: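 HepG2-CYP2B6-hCAR, 2500 cells/well, 4 h pre-incubation; cpd 15 conc + PK11195 0.75 uM final; 23 h, 37 C/5% CO2; CellTiter-Fluor, fluorescence.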

[6] = molecular target: Nuclear receptor subfamily 1 group I member 3 (Homo sapiens) (UniProt Q14994); assay: qHTS assay to identify small molecule antagonists of the constitutive androstane receptor (CAR) signaling pathway (AID 1224838);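 further: HepG2 cells stably expressing hCAR with CYP2B6 luciferase reporter stimulated by CITCO; nearly all actives have a fitted effect of over 40% in size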; further: potency means the concentration at half of the fitted maximal effect
Nuclear receptor subfamily 1 group I member 3 (Homo sapiens), sequence (Q14994 whole entry, looked up): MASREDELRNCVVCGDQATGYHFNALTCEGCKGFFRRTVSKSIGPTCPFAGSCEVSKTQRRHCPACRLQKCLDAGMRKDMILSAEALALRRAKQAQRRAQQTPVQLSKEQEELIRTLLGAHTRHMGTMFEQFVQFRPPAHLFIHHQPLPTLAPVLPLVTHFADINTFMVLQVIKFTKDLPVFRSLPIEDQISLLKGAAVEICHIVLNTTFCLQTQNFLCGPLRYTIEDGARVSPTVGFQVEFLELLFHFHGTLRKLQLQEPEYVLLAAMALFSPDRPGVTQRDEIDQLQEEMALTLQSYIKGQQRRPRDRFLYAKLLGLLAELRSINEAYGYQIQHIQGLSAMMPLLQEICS
In short: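 Human hepatoma HepG2 cells expressing hCAR and a CYP2B6 promoter (2.2 kb) luciferase construct; compound titration (15 points) with 50 nM CITCO final, 24 h at 37 C/5% CO2; luminescence via ONE-Glo after 30 min at room temperature.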

[7] = molecular target: Thyrotropin receptor (Homo sapiens) (UniProt P16473); assay: qHTS assay to identify small molecule agonists of the thyroid stimulating hormone receptor (TSHR) signaling pathway (AID 1224843; calls by dose curve; further: nearly all actives have a fitted effect of over 45% in size; further: potency means the concentration at half of the fitted maximal effect)
Thyrotropin receptor (Homo sapiens), sequence (P16473 whole entry, looked up): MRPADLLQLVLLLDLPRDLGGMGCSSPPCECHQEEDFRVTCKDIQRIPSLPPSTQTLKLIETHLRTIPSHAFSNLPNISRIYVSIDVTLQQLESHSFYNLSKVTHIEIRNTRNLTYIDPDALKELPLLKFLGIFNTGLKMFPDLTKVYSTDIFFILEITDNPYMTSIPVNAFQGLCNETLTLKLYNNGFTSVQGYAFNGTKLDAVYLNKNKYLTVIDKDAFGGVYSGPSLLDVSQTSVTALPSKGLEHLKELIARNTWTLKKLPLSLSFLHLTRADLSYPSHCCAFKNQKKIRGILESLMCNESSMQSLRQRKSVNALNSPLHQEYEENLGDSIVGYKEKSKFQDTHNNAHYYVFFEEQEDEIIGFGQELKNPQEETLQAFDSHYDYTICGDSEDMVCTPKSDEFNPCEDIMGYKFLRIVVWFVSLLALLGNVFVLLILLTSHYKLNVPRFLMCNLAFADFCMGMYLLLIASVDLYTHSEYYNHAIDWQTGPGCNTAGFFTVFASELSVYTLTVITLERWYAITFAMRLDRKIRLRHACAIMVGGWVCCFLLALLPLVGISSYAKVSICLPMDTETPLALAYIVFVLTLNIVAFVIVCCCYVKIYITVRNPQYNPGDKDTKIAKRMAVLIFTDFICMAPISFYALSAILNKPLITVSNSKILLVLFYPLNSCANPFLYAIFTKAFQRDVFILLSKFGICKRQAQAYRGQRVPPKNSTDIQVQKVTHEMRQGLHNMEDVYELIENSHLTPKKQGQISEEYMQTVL
In short: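 Agonist-mode screen: TSHR HEK293 cells received test chemicals for half an hour at room temperature, then HTRF cAMP detection reagents for one hour prior to fluorescence measurement. Each chemical ran as a 15-concentration series, triplicated.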

[8] = molecular target: Luciferin 4-monooxygenase (Photinus pyralis) (UniProt P08659); assay: qHTS assay to identify small molecule inhibitors of firefly luciferase (AID 1224835); further: nearly all actives have a fitted effect of over 25% in size; further: potency means the concentration at half of the fitted maximal effect
Luciferin 4-monooxygenase (Photinus pyralis), sequence (P08659 whole entry, looked up): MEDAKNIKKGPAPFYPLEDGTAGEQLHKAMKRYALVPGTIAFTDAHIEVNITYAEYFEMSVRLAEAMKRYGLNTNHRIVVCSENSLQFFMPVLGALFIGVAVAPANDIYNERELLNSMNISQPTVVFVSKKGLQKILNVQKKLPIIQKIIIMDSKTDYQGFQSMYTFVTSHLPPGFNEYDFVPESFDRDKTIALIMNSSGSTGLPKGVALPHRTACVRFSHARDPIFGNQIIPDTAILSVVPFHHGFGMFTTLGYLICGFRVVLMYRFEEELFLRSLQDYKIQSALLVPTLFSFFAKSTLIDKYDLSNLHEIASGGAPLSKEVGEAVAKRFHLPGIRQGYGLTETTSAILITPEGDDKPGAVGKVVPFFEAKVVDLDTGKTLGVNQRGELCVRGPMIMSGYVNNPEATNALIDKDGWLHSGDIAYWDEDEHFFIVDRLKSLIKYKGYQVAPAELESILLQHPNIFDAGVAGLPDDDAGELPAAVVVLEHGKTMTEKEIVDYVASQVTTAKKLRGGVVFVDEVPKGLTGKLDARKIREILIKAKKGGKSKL
In short: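 Biochemical qHTS: compounds run as interplate titrations against purified firefly enzyme, with D-luciferin and ATP each at its KM concentration. Light output recorded by CCD imaging.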

[9] = qHTS assay to identify small molecule antagonists of the constitutive androstane receptor (CAR) signaling pathway - cell viability counter screen (AID 1224837); further: nearly all actives have a fitted effect of over 45% in size; further: potency means the concentration at half of the fitted maximal effect
In short: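 To flag cytotoxic false antagonists, HepG2 hCAR/CYP2B6-2.2kb cells were treated 23 hr with 15-concentration compound series and 50 nM CITCO at 37 C/5% CO2; CellTiter-Fluor fluorescence was the measured end point.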

[10] = molecular target: Nuclear receptor subfamily 1 group I member 3 (Homo sapiens) (UniProt Q14994); assay: qHTS assay to identify small molecule agonists of the constitutive androstane receptor (CAR) signaling pathway (AID 1224839); further: nearly all actives have a fitted effect of over 15% in size; further: potency means the concentration at half of the fitted maximal effect
In short: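 HepG2-CYP2B6-hCAR cells, 2500/well, 4 h pre-incubation; compounds 15 conc.; PK11195 0.75 uM final; 24 h, 37 C/5% CO2; ONE-Glo luciferase read.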

[11] = qHTS assay to identify small molecule antagonists of the estrogen related receptor signaling pathway with the pleiotropic PPARgamma coactivator (PGC) from Tox21 10K library - cell viability counter screen (AID 1224840; active means well fitted cell-killing curve with a large enough effect in the repeat runs, not every such curve was filed as active; further: nearly all actives have a fitted effect of over 40% in size; further: potency means the concentration at half of the fitted maximal effect)
In short: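 Seeded PGC/ERR cells (2,000/well, 6 h, 37 C/5% CO2) get compound by pin tool; 17.5 h incubation at 37 C; CellTiter-Fluor added, 30 min, fluorescence measured.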

[12] = qHTS assay to identify small molecule antagonists of the estrogen related receptor (ERR) signaling pathway - cell viability counter screen (AID 1224818); further: series mostly up to about 46 µM
In short: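 Compounds dissolved in DMSO were applied to ERR cells seeded at 2,000 per well 6 h earlier. Cell viability followed 17.5 h later via 30-min CellTiter-Fluor fluorescence.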

[13] = qHTS assay to identify small molecule antagonists of the estrogen related receptor (ERR) signaling pathway (AID 1224819;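 further: luminescence from an ERR-driven luciferase reporter measured with One-Glo reagent; series mostly up to about 46 µM; nearly all actives have a fitted effect of over 50% in size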)
In short: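 Compounds dissolved in DMSO were pin-transferred onto ERR cells that had been plated 6 h earlier, and cells were then incubated 18 h at 37 C; signal was luciferase luminescence via One-Glo.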

[14] = qHTS assay to identify small molecule agonists of the estrogen related receptor (ERR) signaling pathway (AID 1224820)
In short: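 An ERR cell line provided by NTP was seeded at 2,000 cells per well and allowed to settle for 6 h before compounds in DMSO were added. After 18 h at 37 C, luciferase activity was measured by One-Glo luminescence.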

[15] = test system: estrogen-related receptor alpha (ERRalpha) with PGC-1alpha coactivator, human; assay: qHTS assay to identify small molecule antagonists of the estrogen related receptor signaling pathway with the pleiotropic PPARgamma coactivator (PGC) (AID 1224821; calls by dose curve;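 further: series mostly up to about 46 µM; lower luminescence signal means antagonism of PGC/ERR signalling; nearly all actives have a fitted effect of over 50% in size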)
In short: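 A PGC/ERR cell line supplied by NTP is seeded, allowed 6 h at 37 C, and treated with test compounds in DMSO for 18 h. Signal is then measured as luciferase luminescence using One-Glo.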

[16] = qHTS assay to identify small molecule antagonists of the estrogen related receptor signaling pathway with the pleiotropic PPARgamma coactivator (PGC) cell viability counter screen (AID 1224822; further: series mostly up to about 46 µM)
In short: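 Counter screen for cell viability: PGC/ERR cells, 6 h pre-incubation after plating, 17.5 h compound exposure at 37 C, fluorescence from CellTiter-Fluor after 30 min.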

[17] = qHTS assay to identify small molecule agonists of the estrogen related receptor signaling pathway with the pleiotropic PPARgamma coactivator (PGC) (AID 1224823)
In short: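 Compounds dissolved in DMSO are added by pin tool to PGC/ERR cells that have settled for 6 h, and incubation continues 18 h at 37 C. Reporter output is measured as One-Glo luminescence.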

[18] = qHTS assay to identify small molecule agonists of the estrogen related receptor signaling pathway with the pleiotropic PPARgamma coactivator (PGC) from Tox21 10K library (AID 1224842); further: nearly all actives have a fitted effect of over 15% in size; further: potency means the concentration at half of the fitted maximal effect
In short: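 PGC/ERR reporter cell line, 2,000 cells per well, incubated 6 h at 37 C before 23 nL compound in DMSO was added. After 18 h at 37 C, One-Glo luminescence read following 30 min at room temperature.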

[19] = qHTS assay to identify small molecule agonists of the retinoic acid receptor (RAR) signaling pathway (AID 1159553)
In short: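 6 hr compound exposure (DMSO vehicle) of overnight-plated C3RL4 RARE-luc cells at 37 C; luminescence quantified after 30 min RT with luciferase reagent.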

C=C1CC[C@H](O)C/C1=C\C=C1/CCC[C@]2(C)[C@@H]([C@H](C)CCCC(C)C)CC[C@@H]12
Potency [1]: 24.3 µM (active)
Potency [2]: inactive
Potency [3]: inactive
Potency [4]: 54 µM (active)
Potency [5]: inactive
Potency [6]: inactive
Potency [7]: 19.2 µM (active)

C=CCc1ccc(O)c(OC)c1
Potency [1]: inactive
Potency [2]: inactive
Potency [3]: inactive
Potency [4]: inactive
Potency [8]: inactive
Potency [5]: inactive
Potency [9]: inactive
Potency [6]: inactive
Potency [10]: inactive
Potency [11]: inactive
Potency [7]: inactive

C1=CC2C3C=CC(C3)C2C1 (centres undefined)
Potency [1]: inactive
Potency [2]: inactive
outcome [12]: inactive
Potency [13]: inactive
outcome [14]: inactive
outcome [15]: inactive
Potency [16]: inactive
outcome [17]: inactive
Potency [8]: inactive
Potency [9]: inactive
Potency [10]: inactive
Potency [11]: inactive
Potency [18]: inactive

O=C1NC(=O)C(c2ccccc2)(c2ccccc2)N1
Potency [1]: inactive
Potency [2]: inactive
outcome [12]: inactive
Potency [16]: inactive
Potency [4]: inactive
Potency [8]: inactive
Potency [5]: inactive
Potency [9]: inactive
Potency [6]: inactive
Potency [10]: inactive
Potency [11]: inactive
Potency [7]: inactive

CC(C)NCC(O)c1ccc(O)c(O)c1 (centres undefined)
Potency [1]: inactive
Potency [2]: inactive
outcome [12]: inactive
Potency [13]: inactive
outcome [15]: inactive
Potency [16]: inactive
outcome [17]: inactive
Potency [4]: inactive
Potency [5]: inactive
Potency [9]: inactive
Potency [11]: inactive
Potency [18]: 5.4 nM (active) and 8.6 nM (active) and inactive
Potency [7]: 7.6 nM (active) and 4.9 nM (active) and 11.9 nM (active)

NC(=O)n1c(O)c(C(=O)c2cccs2)c2cc(Cl)ccc21
Potency [2]: inactive
Potency [3]: inactive
Potency [4]: 23.7 µM (active)
Potency [8]: 30.9 µM (active)
Potency [6]: inactive
Potency [7]: inactive

CC(=O)CC(c1ccccc1)c1c(O)c2ccccc2oc1=O (centres undefined)
Potency [1]: inactive
Potency [2]: inactive
Potency [4]: inactive
Potency [5]: inactive
Potency [9]: inactive
Potency [11]: inactive

CCCCCCCCCCCC[N+](C)(C)Cc1ccccc1
Potency [1]: 6.78 µM (active) and 8.43 µM (active) and 1.69 µM (active)
Potency [2]: 60 µM (active) and 74.5 µM (active)
Potency [4]: 60 µM (active) and 66.4 µM (active) and 23.7 µM (active)
Potency [8]: inactive
Potency [5]: 47.6 µM (active) and 59.2 µM (active) and 29.8 µM (active)
Potency [9]: 47.6 µM (active) and 23.7 µM (active)
Potency [6]: 83.6 µM (active) and 29.8 µM (active)
Potency [11]: 60 µM (active) and 41.9 µM (active)
Potency [7]: 30 µM (active) and 37.4 µM (active)

O=C1NS(=O)(=O)c2ccccc21
Potency [1]: inactive
Potency [2]: inactive
Potency [4]: inactive
Potency [5]: inactive
Potency [9]: inactive
Potency [11]: inactive
Potency [7]: inactive

NS(=O)(=O)O
Potency [1]: inactive
Potency [2]: inactive
Potency [4]: inactive
Potency [8]: inactive
Potency [5]: inactive
Potency [9]: inactive
Potency [6]: inactive
Potency [11]: inactive

CC(=O)Nc1c(I)c(NC(C)=O)c(I)c(C(=O)O)c1I
Potency [1]: inactive
Potency [2]: inactive
Potency [4]: inactive
Potency [5]: inactive
Potency [9]: inactive
Potency [11]: inactive
Potency [7]: inactive

CCN(Cc1c(F)cccc1Cl)c1c([N+](=O)[O-])cc(C(F)(F)F)cc1[N+](=O)[O-]
Potency [1]: 9.77 µM (active)
Potency [2]: inactive
Potency [8]: inactive
Potency [5]: inactive
Potency [9]: inactive
Potency [6]: inactive
Potency [10]: 7.7 µM (active)
Potency [11]: inactive
Potency [18]: inactive

F[B-](F)(F)F
Potency [1]: inactive
Potency [2]: inactive
Potency [4]: inactive
Potency [8]: inactive
Potency [5]: inactive
Potency [9]: inactive
Potency [11]: inactive
Potency [7]: inactive

COc1ccc2cc(S(=O)(=O)N[C@H](CC(=O)N[C@H](Cc3ccc(CN4[C@H](C)CCC[C@@H]4C)cc3)C(=O)N(C)C(C)C)c3ccc4c(c3)OCO4)ccc2c1
Potency [1]: 2.32 µM (active)
Potency [3]: 51.6 µM (active)
Potency [4]: 51.6 µM (active)
Potency [8]: inactive
Potency [5]: 23 µM (active)
Potency [9]: 25.8 µM (active)
Potency [6]: 41 µM (active)
Potency [10]: inactive
Potency [11]: 29 µM (active)
Potency [18]: inactive
Potency [7]: inactive

CCOC(N)=O
Potency [1]: inactive
Potency [2]: inactive
Potency [4]: inactive
Potency [8]: inactive
Potency [5]: inactive
Potency [9]: inactive
Potency [11]: inactive
Potency [7]: inactive

CN[C@H]1CC[C@@H](c2ccc(Cl)c(Cl)c2)c2ccccc21
Potency [2]: inactive
Potency [3]: 26.6 µM (active)
outcome [12]: inactive
Potency [13]: inactive
outcome [14]: inactive
outcome [15]: inactive
Potency [16]: inactive
Potency [4]: 29.8 µM (active)
Potency [8]: inactive
Potency [5]: inactive
Potency [9]: inactive
Potency [6]: inactive
Potency [11]: 26.6 µM (active)

Nc1ccc([N+](=O)[O-])cc1O
Potency [19]: inactive
Potency [16]: inactive
Potency [6]: inactive
Potency [11]: 30.6 µM (active)

CCCCC(CC)C(=O)O (centres undefined)
Potency [1]: inactive
Potency [2]: inactive
Potency [4]: inactive
Potency [8]: inactive
Potency [5]: inactive
Potency [9]: inactive
Potency [11]: inactive
Potency [7]: inactive

CC(C)c1c(C(=O)Nc2ccccc2)c(-c2ccccc2)c(-c2ccc(F)cc2)n1CC[C@@H](O)C[C@@H](O)CC(=O)O
Potency [1]: inactive
Potency [2]: inactive
outcome [12]: inactive
Potency [16]: inactive
Potency [4]: inactive
Potency [5]: inactive
Potency [9]: inactive
Potency [6]: inactive
Potency [11]: inactive
Potency [7]: inactive

O=C1c2c(O)cccc2Cc2cccc(O)c21
Potency [1]: inactive
Potency [2]: inactive
Potency [4]: inactive
Potency [8]: inactive
Potency [5]: inactive
Potency [9]: inactive
Potency [11]: inactive
Potency [7]: inactive

C[C@](N)(Cc1ccc(O)c(O)c1)C(=O)O
Potency [1]: inactive
Potency [2]: inactive
outcome [12]: inactive
Potency [16]: inactive
Potency [4]: inactive
Potency [5]: inactive
Potency [9]: inactive
Potency [6]: inactive
Potency [11]: inactive

COc1ccc(OC(F)(F)F)cc1CN[C@H]1CCCN[C@H]1c1ccccc1
Potency [2]: inactive
Potency [4]: 54.5 µM (active)
Potency [8]: inactive
Potency [5]: 61.1 µM (active)
Potency [9]: 54.5 µM (active)
Potency [6]: 54.5 µM (active)
Potency [11]: 54.5 µM (active)
